In the library only some 19% were active in any assay of this set; here they are far more common.
ELG1 DNA repair – ELG1-dependent DNA repair inhibition. HEK293T ELG1-luciferase reporter, luminescence, 16 h; DNA damage induced by 5-fluorouridine. Potency, µM (doses to about 46.1 µM), most hits filed as inhibitors. hit rate 2.3% among 330,000; also: nearly all actives have a fitted effect of over 55% in size
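HEK293T cells expressing luciferase-tagged ELG1 (2,000/well) received 5-Fluorouridine plus compound or DMSO for 16 hr at 37 °C. Luciferase was read by ONE-Glo luminescence after 30 min at room temperature.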
HT1080NT lethal – kills 2HG-producing HT-1080-NT fibrosarcoma cells. HT-1080-NT fibrosarcoma viability, CellTiter-Glo ATP luminescence, 48 h. Potency, µM (top dose mostly 46.1 µM), usual class: cytotoxic. hit rate 1.6% among 360,000. AID 686970;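 also: NT is the 2HG producing partner of a matched IDH1 knockdown line; nearly all actives have a fitted effect of over 55% in size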
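A 48-hour cytotoxicity screen used HT-1080-NT cells plated 2 hours before compound delivery. ATP-based CellTiter-Glo luminescence measured viability, normalized to DMSO and no-cell controls.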
HT1080 IDH1KD tx – kills HT-1080 cells with IDH1 knockdown. AID 686971. HT-1080 IDH1 knockdown viability, ATP luminescence, 48 h. hit rate 2% among 360,000. Potency, µM (top dose mostly 46.1 µM), actives largely listed as cytotoxic
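Luminescent ATP read-out (CellTiter-Glo, 10 min at room temperature) after 48 h compound exposure at 37 °C gave viability of IDH1-knockdown HT-1080 cells. Activity was normalised to DMSO and cell-free wells, then fitted as concentration-response curves.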
IL1B secr inh – inhibitors of inflammasome signaling (IL-1 beta secretion); THP-1 LPS/ATP IL-1B secretion, AlphaLISA, 16 h; active compounds read low; activity change, % at 57.5 µM; hit rate 4.7% among 360,000; AID 743279; in the data active = activity change below about -50%; inconclusive = mostly about -30% to -49%
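Secreted IL-1B measured by AlphaLISA bead assay after 16 h compound exposure of THP-1 cells; compounds (final up to 57.5 uM) added 1 h before LPS (250 ng/mL) and ATP (1.25 mM) stimulation; lower signal means less secretion.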
TDP1 cell noCPT – qHTS for Inhibitors of human tyrosyl-DNA phosphodiesterase 1 (TDP1): qHTS in cells in absence of CPT; DT40 Tdp1-/- hTDP1 cells, no CPT, ATP luminescence, 48 h; Potency, µM (titrated, usually from 46.2 µM), actives largely listed as inhibitors; hit rate 15% among 420,000; AID 686978, 2013; also: nearly all actives have a fitted effect of over 55% in size
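Stably hTDP1-transfected Tdp1-null chicken DT40 cells were treated with library compounds minus camptothecin and grown for at least 48 hr at 37 °C, after which cellular ATP was quantified by luminescence.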
TDP1 cell CPT – DT40-hTDP1 cell growth loss with CPT. hit rate 12% among 420,000. Potency, µM (series often up to 46.2 µM), hits mostly inhibitors. chicken DT40 Tdp1-/-;hTDP1 cells + 20 nM CPT, ATP luminescence, 48 h; also: nearly all actives have a fitted effect of over 55% in size
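Chicken DT40 Tdp1-/- cells stably complemented with human TDP1 were seeded at 400 cells/well in medium containing 20 nM camptothecin, exposed to pin-transferred compounds, and grown at 37 °C for at least 48 hr. Viability was read as ATP luminescence.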
Numbers stand for hits; . = inactive; ? = inconclusive; / = not tested or not shown; [ ] = dose if it differs, or a comment. Unless noted, calls follow the shape of the dose curve; as a rule, active = well fitted curve in the direction sought with a large enough effect; inconclusive = small, poorly fitted or top-dose-only effect, or another doubt; inactive = no such curve, though single readings can be large; an effect the other way counts as inactive or inconclusive.

SMILES	ELG1 DNA repair	HT1080NT lethal	HT1080 IDH1KD tx	IL1B secr inh	TDP1 cell noCPT	TDP1 cell CPT
CCc1cccc(NC(=O)C2CCCN(c3ncnc4onc(-c5ccc(F)cc5)c34)C2)c1 (stereo not drawn)	/	/	/	/	10µM	13µM
CC(C)(O)C#Cc1cccc(-c2nc(C(=O)NCCCN3CCOCC3)cc3c2[C@H](CCO)N(S(=O)C(C)(C)C)C3)c1 (stereo partly drawn)	/	.	.	.	.	.
CSc1nnnn1-c1ccc(Cl)cc1	?	.	.	.	.	.
CC(=O)Nc1ccc(NC(=O)CSc2nc3ccccc3nc2N2CCC(C)CC2)cc1	.	.	.	.	?	.
Cc1noc(C)c1C(=O)N(CC(C)C)c1nc2ccccc2s1	.	.	.	.	?	?
OC(CNC1CCCc2ccccc21)COc1ccc2ccccc2c1 (stereo not drawn)	.	.	.	.	21µM	?
CC1(C(=O)NCc2ccc3c(c2)OCO3)CCN1Cc1csc2ccccc12 (stereo not drawn)	/	.	.	.	?	?
Clc1ccc(N/N=C/c2cccnc2)cc1	?	?	?	-62.4	16.4µM	18.4µM
O=C(COc1ccc(Cl)cc1)Nc1nc(-c2cccs2)cs1	.	.	.	.	?	?
COC(=O)C1=C(C)NC(=O)CC1c1ccccc1F (stereo not drawn)	.	.	.[9.24 µM]	.	.	.
COCCNCCOCCOc1ccc(Cl)c(C)c1	.	.	.	.	?	?
COC(=O)c1ccc(Cn2nc(-c3ccc(C)c(C)c3)ccc2=O)cc1	?	.	.	.	?	?
O=C(NCCc1ccccc1)c1ccc2nc3cc(Cl)ccc3c(=O)n2c1	.	.	.	.	.	.
CCc1nc(SCC(=O)Nc2nnc(CC)s2)c2c(=O)n(C)c(=O)n(C)c2n1	16.4µM	.	.	.	8.2µM	6.51µM
CN1CCN(CCCNC(=O)c2cc3c(=O)n(C)c4ccccc4c3s2)CC1	?	?	.	-81.3	11.6µM	8.2µM
CC1(C)CC2(CC(c3ccc(F)cc3)c3ccc(O)cc3O2)NC(=S)N1 (stereo not drawn)	.	.	.	.	?	?
CCOC(=O)[C@@H]1[C@H]2COc3cc(OC)ccc3[C@@H]2N2C(=O)N(c3ccc(C(F)(F)F)cc3)C(=O)[C@@]12C	.	.	.	.	13µM	?
CCCCc1noc2c1/C(=N\O)CC(c1ccccc1)C2 (stereo not drawn)	.	.	.	.	.	.
CN1CCN(CCCNc2c(C=O)c(=O)[nH]c3ccccc23)CC1	.	.	.	.	.	.
CCCCOC(=O)c1ccc(Nc2nc3ccccc3c3nnc(C)n23)cc1	/	/	/	/	21µM	16µM
COc1cc(C(=O)Nc2nc(-c3cccs3)cs2)cc(OC)c1OC	13µM	?	.	-77	13µM	23µM
COCCNC(=O)CSCc1cc(C)cc(C)c1	.	.	.	.	.	.
Cn1c(SCC(=O)Nc2ccccc2)nc2ccccc2c1=O	?	.	.	?	?	2.9µM
COc1cccc2[nH]c3c(N4CC(C)CC(C)C4)ncnc3c12 (stereo not drawn)	14.6µM	/	/	/	/	/
COc1ccc(-c2noc(N3CCN(c4cccc(C)c4C)CC3)n2)cc1OC	/	/	/	/	7.3µM	18µM
SMILES	ELG1 DNA repair	HT1080NT lethal	HT1080 IDH1KD tx	IL1B secr inh	TDP1 cell noCPT	TDP1 cell CPT
Oc1ccccc1C=NNC(=S)Nc1ccc(F)cc1	/	?	5.8µM	-95	1.5µM	0.92µM
Cc1ccc(C)c(Cn2c3ccccc3c3cnn(CC(=O)NCc4ccccn4)c(=O)c32)c1	.	.	.	.	?	?
CC(=O)N1CCN(S(=O)(=O)c2cccc(C(=O)N(Cc3ccccc3)c3ccc(C)cc3)c2)CC1	.	.	.	.	?	?
O=C(OCc1ccccc1)N1CCC2CC1c1c2cccc1N1CCOCC1 (stereo not drawn)	/	.	.	.	?	?
COc1ccc(N2N=NN(C(C)C)C2=C(Cl)c2nnnn2-c2ccc(OC)cc2)cc1	/	.	?	/	8.2µM	5.8µM
COC(=O)c1cc2n(n1)CCN(Cc1ccc(C)cc1)C2=O	.	.	.	.	.	.
COc1ccccc1NC(=O)N1CCC(c2nc3ccccc3o2)CC1	.	.	.	.	?	.
CCOc1ccc(S(=O)(=O)N2CCCC(C(=O)N3CCN(c4ccccc4)CC3)C2)cc1 (stereo not drawn)	.	.	.	.	20.6µM	16.4µM
O=C1C=C(c2ccc3c(c2)OCCO3)C[C@@H](c2ccc(F)cc2)C1	.	.	.	.	?	?
CCOc1ccc(S(=O)(=O)N2CCOCC2)cc1NC(=O)CSCC(=O)Nc1ccc(OC)cc1	/	.	.	.	.	.
O=C(NCc1ccncc1)c1csc([C@@H]2O[C@H](CO)[C@@H](O)[C@H]2O)n1	/	.	?	.	2.31µM	2.06µM
COc1ccc(-c2cc(C(=O)N3CC(C)CC(C)C3)c3ccccc3n2)cc1OC (stereo not drawn)	?	.	.	.	?	?
CC(=O)C1C(C)CC2C3CCC4CC(=O)CCC4(C)C3CCC21C (stereo not drawn)	/	.	.	.	21µM	?
Cc1ccc(S(=O)(=O)C(C#N)c2nc3ccccc3nc2N2CCCC2)cc1 (stereo not drawn)	?	.	.	.	?	.
CCCCNc1nc2c(c(=O)n(Cc3ccc(Cl)c(Cl)c3)c(=O)n2C)n1C	/	/	/	/	29µM	?
CCN(CC)C(=O)C1CCN(c2nnc(C)c3c(C)n(-c4ccc(Cl)cc4)nc23)CC1	/	/	/	/	.	.
COc1cc(C)c(C)cc1S(=O)(=O)NC1CC(C)(C)NC(C)(C)C1	.	.	.	.	.	.
COc1cc(CN(C)CC2CCCN(CCc3ccccc3F)C2)cc(Cl)c1OC (stereo not drawn)	.	.	?	-84	26µM	?
Cc1c(S(=O)(=O)N2CCN(c3ccc(F)cc3)CC2)c(=O)n(C)c(=O)n1C	.	.	.	.	.	.
NS(=O)(=O)c1ccc(Sc2ccccn2)c([N+](=O)[O-])c1	?	.	.	/	?	.
COc1ccc(Nc2nc3ccccc3c3nnc(C)n23)cc1Cl	/	/	/	/	6.5µM	10µM
O=C(Nc1ccnn1C1CCN(C2CCCC2)CC1)c1ccccc1	?	.	.	.	.	.
CCCn1c(=O)c2sccc2n2c(CCCC(=O)NCc3ccco3)nnc12	.	.	.	.	.	.
CCc1ccc(-n2c(C)nc3cc(C(=O)NCCc4ccccc4)ccc32)cc1	/	/	/	/	?	21µM
O=C(COc1cccnc1[N+](=O)[O-])N1CCC(Cc2ccccc2)CC1	.	.	.	-68	?	?

Screening data from PubChem.
